Results: PubChem BioAssay (NCI)
This is part of a sample that, as a whole, favours compounds with a hit. Of some 83,000 tested, about 20% had one in any assay.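 Plates (96-well) were seeded with cells, treated with compound at one concentration, and incubated for 48 hours before percent growth was determined.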 Unmarked numbers belong to inactive results. Active and inactive are the calls of the source. The calls were made as follows: active = growth percent below 10; inactive = the rest.

System: HL-60(TB) leukemia
Test: NCI-60 one-dose screen, 48 h (100 = growth as untreated, 0 = no growth, -100 = all killed)
Conditions: 10 µM unless noted

Row | SMILES | growth
1 | Cc1cccc(C)c1Nc1nnc(-c2ccc(F)cc2)o1 | 99.9%
2 | O=C(Nc1ccc(Nc2ccncc2)cc1)c1ccc(Nc2ccnc3ccc([N+](=O)[O-])cc23)cc1 | 79.9%
3 | Fc1ccccc1-c1nc(-c2nc3cc(Cl)c(Cl)cc3[nH]2)c2ccccn12 | 81.6%
4 | Oc1[nH]c2ccccc2c1/C=c1/cc2c(c(-c3ccc(C(F)(F)F)cc3)n1)=Nc1ccccc1-2 | 19.2%
5 | COc1cc(C)ccc1Oc1nc(Nc2ccc(N3CCOCC3)cc2)ncc1N=Cc1cc(C(F)(F)F)cc(C(F)(F)F)c1 | 67.4%
6 | N#Cc1ncc(-c2cc(F)ccc2F)c(NC2CCCCCC2)n1 | 86.9%
7 | Clc1ccc(N/N=C(\c2ccccc2)c2ccccn2)nc1 | -28.3% (active)
8 | COc1ccc(-c2nn(-c3cccc(Cl)c3)cc2-c2c(C#N)c(=O)n3[nH]c(-c4ccc(C)cc4)nc3c2C#N)cc1 | 61.7%
9 | CC1=NC(=S)NC(c2ccccc2)/C1=C1/CC(c2ccccc2O)NN1 (stereo unspecified) | 97.2%
10 | COc1ccc(-c2nc(N/N=C/c3ccco3)nc(N3CCOCC3)c2C#N)cc1 | 94.8%
11 | O=C(O)c1ccc2c(c1)nc(Nc1cccc(Cl)c1)c1ccncc12 | -28.6% (active)
12 | CCCCCCCCCCCCCCCCCC1OCC(COC(=O)O[C@]2(CC)C(=O)OCc3c2cc2n(c3=O)Cc3cc4ccccc4nc3-2)O1 (stereo partly specified) | 102%
13 | CCN(CCO)CC(=O)c1cc(Cl)cc(Cl)c1Cl | 106%
14 | CC(C)C1CCC(C)C(C2(C#N)C(N)=NC(N)=C2C#N)C1=O (stereo unspecified) | 96.7%
15 | O=C(c1ccccc1)N(CCCCl)C(=O)N(CCCCl)C(=O)c1ccccc1 | 94%
16 | COc1cc2c(cc1-c1c(C)noc1C)ncc1nc(C3CCOCC3)n(C3CCC(OC(F)F)CC3)c12 (stereo unspecified) | 7.23% (active)
17 | CCn1c(Cc2ccccc2Nc2c(Cl)cccc2Cl)nnc1SCC(=O)NN1C(=O)/C(=C/c2cc(OC)c(O)c(OC)c2)SC1=S | -1.07% (active)
18 | C1CCC(N2CN3c4nonc4N4CN(C5CCCCC5)CN5c6nonc6N(C2)C3C45)CC1 (stereo unspecified) | 100%
19 | C=CCn1c(SCC(=O)Nc2ccc(C(=O)/C=C/c3cc(OC)c(OC)c(OC)c3)cc2)nnc1-c1cc(-c2ccc(OC)cc2)nc2ccccc12 | 96.4%
20 | C#CCOc1ccc2ncnc(N3CCC(NC(=O)CCl)CC3)c2c1 | 68.8% [8.25 µM]
21 | COc1cc(N2C(=O)c3nccnc3C2=O)cc(OC)c1OC | 90.3%

Row | SMILES | growth
22 | CCOC(=O)C#Cc1c(C(=O)OCC)nnn1[C@@H]1O[C@H](COC(C)=O)[C@@H](OC(C)=O)[C@H]1OC(C)=O | 74%
23 | O=c1[nH]c(O)c(/C=C2/C=Nc3ccccc32)[nH]1 | 35.4%
24 | COc1cc(/C=C/C(=O)c2ccc(F)cc2)ccc1OCCCCOc1ccc(/C=C/C(=O)c2c(C)nc3ccccc3c2C)cc1OC | 79.8%
25 | Cn1ccnc1C(=O)/C=C/c1ccc(CC(=O)Nc2ccccc2)cc1 | -27.2% (active)
26 | O=C(/C=C/c1ccccc1)n1c(-c2ccc(Cl)cc2)nc2ccccc21 | -3.97% (active)
27 | Nc1cc(-c2ccc(Cl)cc2)nn1-c1nc(-c2ccc(Br)cc2)cs1 | 96.3%
28 | Cn1c(=O)c2c(nc(Br)n2CC(=O)Nc2ccc(F)cc2)n(C)c1=O | 95.3%
29 | CN1C2C=CC(=O)C1C1C(=O)N(c3ccccc3)C(=O)C12 (stereo unspecified) | 55.7%
30 | COc1cc(C(=O)NNC(=O)c2ccccc2C(=O)O)cc(OC)c1OC | 5.84% (active)
31 | Cc1cc[n+](CCCCCCCCCC[n+]2ccc(C)cc2)cc1 | 95.3%
32 | Nn1c(SCC(=O)Nc2ccc(Cl)cc2)nnc1-c1cc(F)c(Cl)cc1Cl | 84.5%
33 | C=C(C)[C@@H]1CC[C@]2(C(=O)N3CCN(C)CC3)CC[C@]3(C)[C@H](CC[C@@H]4[C@@]5(C)C/C(=C/c6ccncc6)C(=O)C(C)(C)[C@@H]5CC[C@]43C)[C@@H]12 | -21.7% (active)
34 | Cc1ccc(-n2nc3c(c(C#N)c2=O)CC(c2ccccc2Cl)C([N+](=O)[O-])=C3O)cc1 (stereo unspecified) | 96%
35 | COc1ccc(C(C)c2cc(OC)c(OC)c(OC)c2)cc1 (stereo unspecified) | -15.6% (active)
36 | COc1cccc2c1C(=O)c1c(O)c3c(c(O)c1C2=O)C[C@](O)(C(=O)CO)C[C@H]3O[C@@H]1C[C@@H](NC(=O)CCCN(C)C2(c3ccc(F)cc3)CC3CCC2C3)[C@H](O)[C@@H](C)O1 (stereo partly specified) | 76%
37 | COc1cc2nc(-c3ccc(C(F)(F)F)cc3)cc(OCCN3CCCCC3)c2cc1OC | 58.6%
38 | CC(C)(C)n1cc(-c2ccnc(NCCCNS(=O)(=O)c3ccccc3)c2)c(-c2cccc(O)c2)n1 | 32.8%
39 | CN(C)c1ccc(-c2ccc(-c3ccc(C(=N)N)cn3)o2)cc1 | -67.3% (active)
40 | OCCNCCNc1c2ccccc2nc2ccccc12 | 86.2%
41 | OC(c1ccccc1)(c1ccccc1)c1ccccc1-c1ccccc1 | 82%
42 | O=C(NCCNC(=O)c1ccc(F)cc1)Nc1ccc(-n2cc(-c3ccncc3)c(-c3ccc(Cl)c(O)c3)n2)cc1 | -14.1% (active)

Row | SMILES | growth
43 | CC1(C)CC[C@]2(CO)CC[C@]3(C)C(=CC[C@@H]4[C@@]5(C)CC[C@H](NCO)C(C)(C)[C@@H]5CC[C@]43C)[C@@H]2C1 | -60.5% (active)
44 | CCOC(=O)c1c2c(n3ccc(NC(=O)CCN(CC)CC)cc13)C(=O)c1ncccc1C2=O | -48.5% (active)
45 | O=C(O)/C=C/c1ccc2c(c1)CCC2 | 110%
46 | O=C(CSc1ccc2nnc(-c3cccc(F)c3)n2n1)Nc1ccc2c(c1)OCO2 | 78.9%
47 | COc1cccc(/C=C/C(=O)c2cc3c(N)c(C(=O)Nc4cccc(Cl)c4C)sc3nc2C)c1 | 0.771% (active)
48 | O=C(Nc1ccc(-n2cc(-c3ccncc3)c(-c3ccc(Cl)c(O)c3)n2)cc1)N1CCOCC1 | 108%
49 | CCCCCCNC(=O)Nc1ncnc2c1ncn2-c1ccccc1 | 109%
50 | CN(C(=O)c1ccccc1)N(C)C(=O)c1ccccc1 | 92.8%
51 | CCOc1cc2ncc(C#N)c(Nc3ccc(OCc4ccccn4)c(Cl)c3)c2cc1NC(=O)/C=C/CN(C)C | 2.7% (active)
52 | COc1cc2c(cc1OC)-c1ccc3cc4c(cc3c1N(CCCN1CCCCC1)C2)OCO4 | 37.1%
53 | COc1ccc2nc3cc(Cl)ccc3c(Nc3ccc(N(C)C)cc3)c2c1 | 90%
54 | Cc1cc(Cl)ccc1Nc1nc(C(F)(F)F)ccc1C(=O)N/N=C/c1ccc(F)cc1 | -35.6% (active)
55 | O=C1NN(c2ccccc2)C(c2cccnc2)=N/C1=C\c1cccnc1 | 104%
56 | Cc1cccc(Oc2ccc(Nc3ncnc4ccc(NC(=O)CN(C)C)cc34)cc2Cl)c1 | -48% (active)
57 | O=C1/C(=C/c2ccc([N+](=O)[O-])cc2)CN(C(=O)CCN2CCC(=NO)CC2)C/C1=C\c1ccc([N+](=O)[O-])cc1 | 2.62% (active)
58 | N=C(N)c1ccc(-c2ccc(-c3ccc(Cl)cc3Cl)o2)cc1 | -60.8% (active)
59 | N=C(N)c1ccc(-c2ccc(-c3cc(Cl)cc(Cl)c3)s2)cc1 | -57.6% (active)
60 | CN1CCN(c2ccc3nc4c(nc3c2C(F)(F)F)C(=O)c2ncccc2C4=O)CC1 | -50.4% (active)
61 | CCCCCCCO | 114%
62 | CC(C)(C)C(=O)Nc1nc2c(s1)CCc1ccn(S(=O)(=O)c3ccccc3)c1-2 | 70%
63 | O=C(/C(=C\c1ccc([N+](=O)[O-])cc1)S(=O)Cc1ccc(F)cc1)c1ccc(F)cc1 (stereo unspecified) | 5.72% (active)

Row | SMILES | growth
64 | COc1ccc(/C=C(\C#N)c2cc3ccccc3n2C(C)=O)cc1 | 83.2%
65 | CCOC(=O)CCCC(=O)OCC | 102%
66 | c1ccc(-c2n(Cc3ccc4ccccc4n3)cc[n+]2Cc2ccc3ccccc3n2)cc1 | -33.1% (active)
67 | NCCC(=O)c1ccc(Cl)cc1 | 95.6%
68 | O=C1/C(=C/c2cn(-c3ccccc3)nc2-c2ccccc2)SC(=S)N1c1ccc(Cl)cc1 | 86%
69 | O=C(Cn1nnc([N+](=O)[O-])n1)c1ccccc1 | 38%
70 | COc1ccc2c3c([nH]c2c1)C(=O)c1nc(C)ccc1C3=O | 59%
71 | CCOC(=O)c1c2c(c(C)n1C)-c1nn(Cc3ccc(OC)cc3)cc1CC2 | 73.1%
72 | Oc1cc(/C=C/c2nc(N3CCOCC3)c3cc(Cl)c(Cl)cc3n2)cc(O)c1O | 99.4%
73 | Fc1ccc(-c2nc(Nc3ccc(-c4nc5ccccc5[nH]4)cc3)nc(N3CCOCC3)n2)cc1 | -81.4% (active)
74 | Cc1nn(-c2ccccc2)c2c1N=c1s/c(=C\c3ccc(C(F)(F)F)cc3)c(=O)n1CN2 | 91.2%
75 | C#Cc1cccc(NC(=O)c2ccc(Cl)cc2Cl)c1 | 72.5%
76 | CCC(C)Nc1ccc(N)cc1 (stereo unspecified) | -9.29% (active)
77 | COC(=O)[C@H](Cc1cn(C)cn1)NC(=O)[C@H](Cc1ccccc1)NC(=O)Nc1cc(C(F)(F)F)cc(C(F)(F)F)c1 | -67.9% [100 µM] (active)
78 | Cc1nc2cc(Nc3nc(Nc4ccc(F)cc4)nc(N4CCN(C)CC4)n3)ccc2n1Cc1ccccc1 | -56.9% (active)
79 | COc1ccc(/C(C#N)=C/c2nc3c(N4CCOCC4)nc(Cl)nc3n2C)cc1OC | -28% (active)
80 | CCOC(=O)c1cc(C(=O)c2cc(OC)c(OC)c(OC)c2)n2ccc(-c3cc[n+](CC(=O)c4cc(OC)c(OC)c(OC)c4)cc3)cc12 | 32.9%
81 | COc1ccc(-c2csc(NC(=O)CN3CCN(CCO)CC3)n2)cc1NS(=O)(=O)c1cccc2c(N(C)C)cccc12 | 93.8%
